Efflux pump mplx: antifungal efflux pump inhibition, Nile Red retention | inhibition, % at 10 µM | AID 485275 | S. cerevisiae Candida pump triplex | 330,000 compounds, 0.44% hits;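 active means plate passing quality check with inhibition over a set limit, or well fluorescence over plate mean plus 4 SD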;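 further: Nile Red retained in pooled yeast measured as flow cytometry median fluorescence; 0% = buffer negative control and 100% = Enniatin B positive control; higher means more Nile Red kept so more efflux inhibition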
Rtt109 Vps75: blocks Candida albicans Rtt109/Vps75 acetyltransferase activity; Q5AAJ8; purified Rtt109/Vps75, ThioGlo CoA-SH fluorescence, 4 h; inhibition, % at 34.9 µM; 330,000 compounds, 0.16% hits;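 active means inhibition of at least 50% in every replicate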
Rce1 inhib: yeast Ras-converting enzyme inhibition; Q03530; yeast membranes, quenched prenylated peptide cleavage fluorescence; calls only; 290,000 compounds, 0.27% hits; AID 2563;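 active means fall in fluorescence gain of 50% or more versus controls, with final raw signal at or below 3038400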;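 further: plate controls were neutral control wells for no effect and wells lacking membranes for full effect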
GRK2 aptamer HTS: inhibitors of human GRK2 displacing RNA aptamer. P25098. bead flow cytometry, FAM-aptamer displacement from GRK2. inhibition of aptamer binding, % at 10 µM. 330,000 compounds, 0.59% hits. AID 488847;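 active means inhibition of aptamer binding above 40%, roughly 3 SD of noise, on plates passing a quality check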;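 further: median bead fluorescence of bound FAM aptamer so fluorescent compounds give negative values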
HDAC3 inhib: inhibitors of human histone deacetylase 3; O15379; recombinant HDAC3, fluorogenic peptide/trypsin coupled, fluorescence; inhibition, % at 8.3 µM; 320,000 compounds, 0.15% hits; AID 2718; in the data active means inhibition above about 26%, passing the limit was not always enough
Target sequence (O15379 whole entry, looked up): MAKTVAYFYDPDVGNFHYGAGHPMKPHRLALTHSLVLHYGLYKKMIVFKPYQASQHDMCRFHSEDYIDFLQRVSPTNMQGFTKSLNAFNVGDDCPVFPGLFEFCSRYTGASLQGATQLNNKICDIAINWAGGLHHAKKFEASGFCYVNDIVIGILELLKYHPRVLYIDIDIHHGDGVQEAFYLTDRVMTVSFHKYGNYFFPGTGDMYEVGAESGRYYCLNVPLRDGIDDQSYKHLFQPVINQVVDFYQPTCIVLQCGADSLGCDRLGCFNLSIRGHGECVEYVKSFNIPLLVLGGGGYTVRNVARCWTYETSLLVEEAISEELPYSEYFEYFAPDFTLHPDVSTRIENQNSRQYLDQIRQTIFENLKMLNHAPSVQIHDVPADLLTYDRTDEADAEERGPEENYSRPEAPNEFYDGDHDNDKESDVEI
ALR H2O2 inh: human ALR oxidase inhibition via reduced H2O2 | purified ALR, DTT oxidation, H2O2 HRP-luminol luminescence | 290,000 compounds, 3.8% hits | inhibition, % (no concentration beside the values) | P55789;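 active means mean replicate inhibition above about 79%, with every replicate also reaching it, limit read from the data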
* hit, by the source's call; i = inactive; ? = inconclusive; / = no result shown; + = active, no number. The list is not random: actives were taken first. Their share in the collection is about 4.5%.

SMILES	Efflux pump mplx	Rtt109 Vps75	Rce1 inhib	GRK2 aptamer HTS	HDAC3 inhib	ALR H2O2 inh
O=c1cc(-c2ccccc2Cl)oc2c(NS(=O)(=O)c3cc(Cl)cc(Cl)c3O)ccc(O)c12	0	-2	i	2	0	97*
O=C(Cc1ccc(F)cc1)N[C@@H]1c2ccccc2CC[C@H]1OCc1ccccc1	1	7	/	0	/	/
Cc1cc(-c2nnc(SCC(=O)Nc3nc(-c4ccccc4)cs3)o2)no1	0	36	i	0	0	99*
Cc1cccc(N(C(=O)CNC(=O)c2cccs2)C(C(=O)NC2CCCC2)c2ccncc2)c1 (centres undefined)	0	-11	i	2	2	/
CCn1c(=O)c(=O)[nH]c2cc(C(=O)NC(C)c3ccc(S(N)(=O)=O)cc3)ccc21 (centres undefined)	0	-8	i	0	-2	97*
Cc1ccc(NC(=O)CSCC(=O)N2CCN(c3cccc(C(F)(F)F)c3)CC2)cc1	0	-1	i	2	-6	-4
Cc1ccc2cc3c(N)c(C(=O)Nc4c(C)[nH]c(=O)[nH]c4=O)sc3nc2c1	0	/	i	4	-10	96*
Cn1ccnc1SCC(=O)c1ccc2ccccc2c1	0	1	i	5	/	99*
CCCCCOc1ccc(NC2=CC(=O)CCC2)cc1	0	-4	i	0	1	2
O=C(O)c1cc(N/N=C/C=C/c2ccccc2[N+](=O)[O-])ccc1Cl	0	24	i	2	10	99*
Cc1ccc(S(=O)(=O)Oc2ccc(C3C4=C(CCCC4=O)N(CCC(=O)O)C4=C3C(=O)CCC4)cc2Cl)cc1	1	-3	+	0	-36	8
O=C(CCc1ccc(O)cc1)c1c(O)cc(O)cc1O[C@@H]1O[C@H](CO)[C@@H](O)[C@H](O)[C@H]1O	0	2	i	0	-3	81*
S=c1[nH]nc(-c2cccnc2)n1/N=C/c1cccs1	0	0	i	0	-3	97*
CCC1CCCCN1C(=O)Cn1c(=O)n(CCCC(=O)NCc2ccco2)c(=O)c2sccc21 (centres undefined)	0	-5	i	2	2	/
C=CC[C@H](CC(=O)N[C@H](CO)Cc1ccccc1)C(=O)N[C@@H](COC(=O)[C@H](CC=C)CC(=O)OC(C)(C)C)Cc1c[nH]c2ccccc12	0	0	/	0	44*	0
COc1cccc(CC(=O)OCC(=O)NCCc2ccc(F)cc2)c1	0	-1	/	1	1	-10
O=C(CN1C(=O)c2ccccc2S1(=O)=O)Nc1ccccc1	0	3	i	0	-7	-16
CCc1nnc(NC(=O)CSc2nnc(Cc3ccccc3)o2)s1	0	-4	i	0	/	1
CCOC(=O)N1CCC(NC(=O)CS(=O)(=O)Cc2nc(-c3cccc(Cl)c3)oc2C)CC1	0	-5	i	1	-7	52
O=C(N/N=C/c1ccc(N2CCOCC2)s1)c1ccccc1Cl	-1	-9	i	6	4	88*
Cc1ccc(C2=NC(C)(C)N=C2SCC(=O)Nc2ccc(Cl)cc2)cc1	0	99*	/	0	11	/
CCC(Sc1nc2sc(C(=O)OC)c(C)c2c(=O)n1N)C(=O)N(CC)CC (centres undefined)	0	10	i	0	-3	-4
CSCCC(NS(=O)(=O)/C=C/c1ccccc1)C(=O)NCCc1ccc(S(N)(=O)=O)cc1 (centres undefined)	0	-4	i	0	4	1
COC(=O)CCNC(=O)CCc1ccc(S(=O)(=O)N2CCCCCC2)cc1	0	-2	/	0	2	-6
COC(=O)/C=C/C(=O)Nc1ccc(O)c(Cl)c1	0	1	i	0	-3	100*
CCCCOC(=O)c1ccccc1N1C(=O)C2C3CCC(C3)C2C1=O (centres undefined)	0	-4	i	0	8	-18
CCCSc1ccc([C@@H]2[C@H]3C(=O)N(CC)C(=O)[C@H]3[C@]3(C(=O)OC)CCCCN23)cc1	0	-1	i	0	?	2
c1ccc(NCCCNc2ccccc2)cc1	0	3	i	0	-3	98*
O=C(O/N=C/c1ccc(Br)cc1)c1ccc(F)cc1	0	-4	i	0	-4	-6
O=C(CSc1nc2ccccc2[nH]1)NCc1ccc2c(c1)OCO2	0	5	i	1	/	/
